Experimental data taken from PubChem BioAssay AID739 (SRMLSC, 2007).
Out of some 98,000 compounds screened, about 880 (0.9%) were called active. Cut-off read from the data, not from the text of the source: active = inhibition above about 30%; inactive = the rest. This excerpt belongs to a sample that is enriched for actives.

Assay: phenotypic screen on post-Golgi transport, primary screen (AID 739);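 note: yeast cells grown in 1536-well plates; yeast grown about 18 h at 30C before absorbance read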
Details: post-Golgi transport phenotypic cell assay; at 10 µM; hits give high values

inhibition, active:
O=C(Nc1ccccc1)c1nnsc1S(=O)(=O)c1ccc(Cl)cc1 76.3%
c1ccc2[nH]c(-c3nc4ccccc4[nH]3)nc2c1 30.1%
O=[N+]([O-])c1ccc(Oc2ccc(F)cc2Br)c2ccncc12 54.4%
COc1cc(Cl)c(S(=O)(=O)N2CCN(Cc3ccc4c(c3)OCO4)CC2)cc1Cl 38.9%
CC(NC(=O)CSc1nc2c(cc1C#N)CN(C)CC2)c1ccccc1 (centres undefined) 60.2%
Cc1cc([N+](=O)[O-])c(-c2ccc(/C=N/n3cnnc3)o2)cc1Cl 99.8%
CC(CNC(=O)c1ccc(Br)o1)NC(=O)c1ccc(Br)o1 (centres undefined) 36.5%
COc1c(C)cccc1C(=O)Nc1cc(Cl)ccc1N1CCOCC1 64.3%
O=C(Nc1nnc(-c2ccc(Cl)cc2)o1)c1ccccc1Br 78.2%
COC(=O)c1ccc(CSc2nnc(NC(C)C)s2)cc1 36.2%

inhibition, inactive:
COc1ccc(NC(=O)Nc2ccc3nsnc3c2)cc1 -0.7%
Cc1nn(C)c(Oc2ccc(Cl)cc2)c1C=O -3.55%
N#Cc1nc(-c2ccc(OCc3ccccc3)cc2)oc1NCCCN1CCOCC1 5.49%
CC(=O)NNc1cc(=O)c2c(=O)n(C)c(=O)n(C)c2[nH]1 9.45%
CC(CCc1ccccc1)NC(=O)c1ccc(Br)o1 (centres undefined) 2.83%
O=C(CCC(=O)OCc1cccc(C(=O)Oc2ccccc2)c1)Nc1cccc2ccccc12 -3.63%
Cc1ccc(C(=O)NNC(=O)OC(C)(C)C)c(Cl)c1 -3.13%
CCc1ccc(NC(=O)CSc2nc3ccccc3c(=O)n2CCN2CCOCC2)cc1 0%
CC(=O)OCc1cc2cc(C)ccc2[nH]c1=O 5.81%
Cc1cccc(NC(=O)CSc2nnc(-c3ccco3)o2)c1 -0.81%
Cc1c(C=O)c2ccccn2c1C(=O)c1ccncc1 -6.66%
Cc1nnc(NC(=O)Nc2ccc(Cl)c(Cl)c2)s1 5.16%
Cc1c(CCO)c(=O)n(-c2ccccc2)n1S(=O)(=O)c1ccc(F)cc1 -6.46%
CC(=O)c1cccc(NC(=O)N2CCCC2C(=O)NCCc2ccccc2)c1 (centres undefined) 20%
CC(C)Cn1cnc2c1c(=O)n(CC(O)c1ccccc1)c(=O)n2CC(C)C (centres undefined) 2.02%
CCNCc1cc2cc(C)ccc2[nH]c1=O 6.62%
Cc1cc(=O)oc2ccc(OCC(=O)O)cc12 2.48%
COc1cc(OC)c(NC(=O)c2ccc(Br)o2)cc1Cl 6.31%
O=C(Nc1ccccc1)OCc1cc(-c2ccc(Cl)cc2)on1 -5.71%
CC(C)c1ccc(NC(=O)CCN2C(=O)c3ccc([N+](=O)[O-])cc3C2=O)cc1 -0.5%
Cn1c(Cn2nnc3ccccc32)nnc1SCC(=O)c1ccccc1F 11.5%
Cc1ccc(CCN2CC(C(=O)O)CC2=O)cc1 (centres undefined) -4.77%
Cc1cccc(C(=O)N2CCCN(C(=O)c3cccc(C)c3)CC2)c1 17.7%
CCCCOc1ccc(C(=O)NCc2ccncc2)cc1 2.23%
CCOC(=O)N1CCN(c2c(NCCCN3CCCC(C)C3)c(=O)c2=O)CC1 (centres undefined) 7.09%
Cc1ccc(CNC(=O)c2ccccc2CCc2ccccc2)cc1 -2.21%
CCOc1ccccc1Nc1nnc(SCc2ccc(C(=O)OC)o2)s1 -9.05%
CC(C)C(=O)OCC(=O)Nc1ccc2c(c1)CCC2 7.4%
COCCNS(=O)(=O)c1cc(Br)ccc1OC 8.12%
COC(=O)Nc1ncc(CN2CCCCC2)s1 -4.67%
CCCc1cc(=O)[nH]c(SCC(=O)c2cc(C)n(CCC)c2C)n1 -4.22%
CCn1c2ccccc2c2cc(NC(=S)N3CCOCC3)ccc21 8.17%
O=C(CSCc1ccc(Cl)cc1)N1CCCCC1 -4.56%
CCOC(=O)/C(C#N)=C/c1ccc(OCC(=O)Nc2ccccc2)c(OC)c1 6.16%
COC(=O)c1cc(NC(=O)C2C3C=CC(C3)C2C(=O)O)cc(C(=O)OC)c1 (centres undefined) 2.17%
COc1cccc(-c2nc(S(=O)(=O)c3ccccc3)c(N3CCOCC3)o2)c1 -8.86%
CCOc1cccc(NC(=O)C2CCCN(S(=O)(=O)c3ccc(OC)cc3)C2)c1 (centres undefined) -5.63%
COc1cc(/C=C(/NC(=O)c2ccccc2)C(=O)Nc2cccc(O)c2)c([N+](=O)[O-])cc1OC -17.3%
CCOc1cccc(C(=O)Nc2cnn(Cc3ccccc3)c2)c1 7.09%
